Assay results published in the supplement of paper PMC12636033.
± gives the standard deviation of the averaged measurements. In all, about 33,000 sequences were measured (“E-score (rank enrichment, -0.5 to 0.5)”: median about -0.0028, highest 2% from about 0.23 on). This is one part of a sample in which the highest values are shown more often than they occur.

tested on: 2Sb-muMax20 (muMax20 with two 1,3-bis(methyl)benzene Cys staples, A13C/A17C and Q88C/A92C, C-terminal Lys); test: PBM 8-mer E-score (E-score (rank enrichment, -0.5 to 0.5)); higher = stronger preferential binding
Method: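 Protein binding microarray (universal PBM chip covering all 10-mers in fixed probe flanks) with chemically synthesized human Max(13-93) bHLH-LZ analogs (not full-length Max) bearing noncanonical residues (hArg, Tha, Aib, Nle at 65) and aromatic Cys staples. Read-out per 8-mer (and its reverse complement): E-score (rank-based enrichment, -0.5 to 0.5) and Z-score of median probe intensity.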

Row | Sequence | PBM 8-mer E-score
1 | CATGAGCG | -0.0614 ± 0.0046
2 | AACATTAC | 0.17 ± 0.015
3 | AAATAATA | 0.149 ± 0.025
4 | CATATATC | 0.13 ± 0.055
5 | ACAACAAA | 0.189 ± 0.045
6 | AAATACAT | 0.241 ± 0.058
7 | AGTCCTCA | -0.113 ± 0.048
8 | AAACCGTG | -0.0746 ± 0.026
9 | GACAATGC | 0.0134 ± 0.02
10 | AATCACGA | -0.0273 ± 0.0012
11 | ATGATTAA | -0.061 ± 0.032
12 | AACATATC | 0.124 ± 0.0061
13 | ACCCGCCC | 0.274 ± 0.11
14 | ATAAGTAC | 0.236 ± 0.016
15 | GCGGGGAA | 0.247 ± 0.02
16 | ACGTTATC | 0.0764 ± 0.057
17 | GAGCAATC | -0.0835 ± 0.0098
18 | ACCCCAAT | 0.344 ± 0.025
19 | ACGATGAG | 0.0498 ± 0.025
20 | GCCACCCA | -0.0786 ± 0.049
21 | CGAAATTA | -0.0924 ± 0.033
22 | GCCTAACA | 0.0954 ± 0.1
23 | CTCTCCAG | -0.198 ± 0.013
24 | CACTAATA | 0.113 ± 0.031
25 | ATATGGGA | 0.13 ± 0.017

Row | Sequence | PBM 8-mer E-score
26 | CCTACCCC | 0.248 ± 0.062
27 | GGAATGTA | 0.0875 ± 0.012
28 | AAAATGCA | 0.127 ± 0.02
29 | ACACGTAT | 0.205 ± 0.022
30 | CAAGAGTC | -0.073 ± 0.074
31 | CTGGTCCC | -0.186 ± 0.015
32 | ACTGAGAA | -0.135 ± 0.097
33 | ACGTCTTA | -0.193 ± 0.025
34 | ATAGGTAA | 0.0236 ± 0.0059
35 | GAGTTAAC | 0.0742 ± 0.055
36 | GTATAAAC | 0.186 ± 0.0026
37 | CACGTGTA | 0.3871 ± 0.0038
38 | ATCTAGGG | 0.171 ± 0.013
39 | ACTTAGAA | -0.02 ± 0.04
40 | ACCACGTA | -0.0697 ± 0.045
41 | TAAGTGCA | 0.243 ± 0.008
42 | ATGAACTA | 0.27 ± 0.054
43 | GTGAGACA | 0.0265 ± 0.039
44 | CACCGAGG | -0.221 ± 0.014
45 | ACGCCACA | 0.113 ± 0.019
46 | AATATATC | 0.19 ± 0.013
47 | AATGCTTG | -0.00273 ± 0.049
48 | GGACAAAA | 0.0253 ± 0.017
49 | CGTAATTA | 0.202 ± 0.046
50 | AATTATTG | 0.262 ± 0.017

Row | Sequence | PBM 8-mer E-score
51 | ACCCCTAG | 0.11 ± 0.029
52 | ACGTGGAG | 0.279 ± 0.0086
53 | AGCCATAA | 0.0405 ± 0.0087
54 | TCTCCGCA | -0.148 ± 0.043
55 | CCGTAGAG | -0.0843 ± 0.033
56 | AAATAGTA | 0.175 ± 0.0028
57 | ATATCCTA | 0.0634 ± 0.0093
58 | GCTGCAAA | -0.0134 ± 0.061
59 | CAGAAAAA | -0.0726 ± 0.05
60 | CTAAAGCA | 0.097 ± 0.0042
61 | GCGACGCC | -0.126 ± 0.025
62 | GCTGCGCA | -0.147 ± 0.022
63 | ATAACACA | 0.236 ± 0.023
64 | AATATTCT | 0.133 ± 0.011
65 | ATTAGTTA | 0.233 ± 0.039
66 | CCTTTTGC | -0.0513 ± 0.057
67 | CAAAATTA | 0.108 ± 0.0041
68 | CCCCAACC | 0.131 ± 0.087
69 | AAGCACAC | 0.0724 ± 0.00084
70 | GATAATAA | 0.191 ± 0.037
71 | AGATCCCA | -0.0112 ± 0.031
72 | CGAAACAA | 0.0409 ± 0.023
73 | CTCCCACA | 0.119 ± 0.064
74 | AGAAGATG | -0.0449 ± 0.09
75 | GGCATTAA | -0.00398 ± 0.043

Row | Sequence | PBM 8-mer E-score
76 | GCTAGAAC | -0.0972 ± 0.085
77 | TCACCCGA | -0.0977 ± 0.0029
78 | CGTTCTAA | 0.032 ± 0.071
79 | AGCACGTA | 0.128 ± 0.038
80 | CAGGCAGC | -0.163 ± 0.015
81 | TAAGTGTA | -0.00771 ± 0.18
82 | ATATATGA | 0.203 ± 0.014
83 | TATCCAAA | 0.103 ± 0.028
84 | AATTTCCC | 0.301 ± 0.032
85 | GCCGTGTA | 0.0129 ± 0.059
86 | CATGCGTA | 0.2542 ± 0.0016
87 | ACACACAA | 0.0979 ± 0.013
88 | GGTTTGTA | 0.0375 ± 0.026
89 | AGTACGTG | 0.0987 ± 0.039
90 | CCGATCGG | -0.289 ± 0.039
91 | ATGCCGGG | -0.256 ± 0.0027
92 | AGGGGTGG | 0.287 ± 0.046
93 | CTGCATAC | 0.0495 ± 0.019
94 | CAATGGGA | 0.0389 ± 0.029
95 | AGTTGGGC | 0.0922 ± 0.0035
96 | AGCCCACC | -0.043 ± 0.018
97 | CAGCACGC | -0.176 ± 0.048
98 | ACCGTAGC | -0.0428 ± 0.011
99 | GGGACCGA | -0.24 ± 0.04
100 | ATGTAAGA | 0.104 ± 0.011

Row | Sequence | PBM 8-mer E-score
101 | ACCCCTCA | 0.307 ± 0.0085
102 | GAGCCCGC | -0.24 ± 0.016
103 | AGAGGCCC | -0.0713 ± 0.025
104 | CAATAGAC | 0.109 ± 0.022
105 | ATTTTAGA | 0.0196 ± 0.021
106 | CCTGTTAC | 0.274 ± 0.049
107 | AAACGTGT | 0.0274 ± 0.017
108 | ATTAACAA | 0.154 ± 0.00047
109 | AAGACACG | 0.23 ± 0.029
110 | AACAATTA | 0.2791 ± 0.0017
111 | ATCTAGTA | -0.0228 ± 0.022
112 | ATTATTTG | 0.197 ± 0.0069
113 | CCATGCGA | 0.0911 ± 0.01
114 | TACCCCCA | -0.0172 ± 0.023
115 | CCTCTGGC | -0.104 ± 0.017
116 | GTTTACGA | 0.233 ± 0.0029
117 | ACATGTAG | 0.275 ± 0.021
118 | AATATTTA | 0.201 ± 0.0076
119 | CATTCATC | 0.0987 ± 0.029
120 | CGTGCACA | 0.123 ± 0.094
121 | CAGGGGGG | -0.241 ± 0.072
122 | CGTGTGAA | -0.155 ± 0.051
123 | CGTGGAGA | 0.0751 ± 0.065
124 | AGTAAGTC | 0.1006 ± 0.00054
125 | AGGGGCTC | 0.0348 ± 0.035

Row | Sequence | PBM 8-mer E-score
126 | AAATATGA | 0.247 ± 0.032
127 | GCCCACCA | 0.12 ± 0.024
128 | CGGTATTA | -0.1001 ± 0.00022
129 | ACACCGTA | 0.0971 ± 0.049
130 | CAAACAAA | 0.0981 ± 0.0047
131 | CAACACAA | 0.0293 ± 0.052
132 | GTGGGGGA | 0.0894 ± 0.033
133 | CTTAGGCA | -0.203 ± 0.024
134 | ATATATTA | 0.241 ± 0.036
135 | GGAATGCA | 0.038 ± 0.021
136 | TACGTGCA | 0.1615 ± 0.00067
137 | ACGATAGC | 0.0621 ± 0.019
138 | ACTATCGC | 0.097 ± 0.036
139 | AGTATCCG | -0.139 ± 0.029
140 | GCATAACC | 0.0156 ± 0.029
141 | CCCTATTA | 0.0897 ± 0.046
142 | GCCAAATA | 0.136 ± 0.0084
143 | AGTACGTC | 0.257 ± 0.02
144 | GTTGGGCA | 0.024 ± 0.041
145 | CAAGGGAA | -0.0769 ± 0.018
146 | GTAAACGA | -0.00855 ± 0.0052
147 | ACGCTGCC | -0.0685 ± 0.038
148 | TATTAGAA | 0.259 ± 0.036
149 | AGTGGGGG | 0.085 ± 0.077
150 | CCCGCCAC | 0.239 ± 0.034

Row | Sequence | PBM 8-mer E-score
151 | GACAGGAC | -0.0924 ± 0.0031
152 | CACGGCAC | -0.198 ± 0.045
153 | ATACGTAA | 0.115 ± 0.0061
154 | GCCGTCAA | -0.0475 ± 0.027
155 | AAAGCCAG | -0.092 ± 0.033
156 | AGAGAAGG | -0.029 ± 0.046
157 | GTTTGAGA | -0.0465 ± 0.092
158 | CTACCCCA | 0.259 ± 0.021
159 | AATTTATA | 0.248 ± 0.02
160 | GGTATATA | 0.235 ± 0.013
161 | TATCCCCA | 0.282 ± 0.018
162 | AATCCTGT | 0.0436 ± 0.00074
163 | ATGAATGG | 0.297 ± 0.033
164 | CTGTAATA | 0.0526 ± 0.019
165 | GCCGGCCC | -0.162 ± 0.0086
166 | AACATGTA | 0.258 ± 0.027
167 | ACAAATGG | 0.266 ± 0.032
168 | AAGCTTCT | 0.104 ± 0.092
169 | ATTGAAGG | 6e-05 ± 0.019
170 | CTTTCTCC | 0.00231 ± 0.006
171 | ACGGGAAT | -0.08 ± 0.016
172 | ATAGGGAA | 0.0733 ± 0.043
173 | TAATGCTA | 0.231 ± 0.044
